Laboratory results published in PubChem BioAssay (NCI).
Compounds without any hit were thinned out: in the full panel of roughly 83,000, 20% have a hit.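 Results are percent growth after 48 hours of single-concentration exposure. 100 means growth as in untreated cells, lower positive values show inhibition; negative values down to -100 show cell death.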 A number with no mark means an inactive call. Activity calls are given as the source filed them. Rule for the calls: active = growth percent below 10; inactive = the rest.

test system: SW-620 colon; experiment: NCI-60 one-dose screen, 48 h (100 = growth as untreated, 0 = no growth, -100 = all killed); settings: 10 µM unless noted

SMILES | growth
COc1ccc(-c2cn(Cc3cc4ccccc4s3)nn2)cc1OCCN1CCCCC1 | 90.9%
Cc1ncc(C(=O)Nc2ccc(CN3CCN(C)CC3)c(C(F)(F)F)c2)cc1C#Cc1cnc(N)c2ccc(C#N)cc12 | 6.41% (active)
Cc1sc2nc(NCCN)[nH]c(=O)c2c1C | 95.5%
C#CCOc1cccc(Nc2ncnc3cc(NC(=O)CCl)ccc23)c1 | -49.7% (active)
COc1cc(-c2ccc(-c3ccc(C(=N)N)cc3)s2)cc(OC)c1OC | 20.9%

test system: MCF7 breast; experiment: as above; settings: 10 µM unless noted

SMILES | growth
COC(=O)c1c(C)nc(C)c2c1C(=O)C=C(NCc1ccccc1)C2=O | 76%
COc1ccc2[nH]cc(-c3nonc3-c3c[nH]c4ccc(Br)cc34)c2c1 | 31.2%
C=C(C)[C@@H]1CC[C@]2(COC3CCCCO3)CC[C@]3(C)[C@H](CC[C@@H]4[C@@]5(C)C=C(C=O)C(=O)C(C)(C)[C@@H]5CC[C@]43C)[C@@H]12 (stereo not given in full) | -58.4% (active)
CCOc1ncc([N+](=O)[O-])c(OCC)n1 | 93.8%
c1ccc(-c2c(-c3ccccc3)[n+](Cc3ccc4ccccc4c3)cn2Cc2ccc3ccccc3c2)cc1 | -83.8% (active)
Cn1cc(-c2csc(-c3cn(CCCN4CCOCC4)c4ccc(F)cc34)n2)c2cccnc21 | 34.1%
Cc1cn(C)cn1 | 94.9%
COC(=O)c1sccc1-c1cc(O)c(C(=O)Nc2ccccc2)s1 | 82%
CCCCCc1ccc(S(=O)(=O)Nc2ccc3nc(N)oc3c2)cc1 | 31.8%
COc1ccc2c(O)c(/C=C3\N=Nc4ncccc43)oc2c1C[C@@H]1CCNC[C@H]1F | -14.5% (active)
CCN(CC)CCCC(Cc1ccccc1)Nc1c2ccc(Cl)cc2nc2ccc(OC)cc12 (stereo not given) | -9.45% (active)
CNCC[C@H](Oc1cccc2ccccc12)c1cccs1 | 78.1%
CCOC(=O)c1cnn(CC(C)O)c1NC(=O)NCc1cccc(F)c1 (stereo not given) | 104%
N#Cc1ccc(/C=C/c2cn(-c3ccccc3)nc2-c2cccc([N+](=O)[O-])c2)cc1 | 58.7%
O=C(/C=C/c1ccco1)Nc1ncc(Cc2cc(Cl)ccc2Cl)s1 | 13.3%
CCOC(=O)c1nnn(Cc2cc(=O)oc3ccc(O)cc23)c1C | 92.4%
CC1(C)CC[C@]23CC[C@]4(C)[C@H](CC[C@@H]5[C@@]6(C)C/C(=C/O)C(=O)C(C)(C)[C@@H]6CC[C@]54C)[C@H]2[C@H]1OC3 | 85.7%
COC(=O)c1nc(-c2ccccc2)oc1S(=O)(=O)N1CCCC(C)C1 (stereo not given) | 47.3%
Cc1ccc2c(/C=C/C(=O)c3cc(CN4CCOCC4)c(O)c4nc(C)ccc34)cc(CN3CCOCC3)c(O)c2n1 | 4.69% (active)
CCN1C(=O)N(CC)C2C1NN=c1s/c(=C\c3ccc(OC)cc3)c(=O)n12 (stereo not given) | 14.4%

SMILES | growth
COc1ccc(C/C(C)=C(\c2ccc(Cl)cc2)c2ccc(OCCN3CCCC3)cc2)cc1 | 35.7%
CCN(CC)CCOc1ccc(Nc2ncc3cc(-c4c(Cl)cccc4Cl)c(=O)n(CCOC)c3n2)cc1 | 17.2%
O=C(O)c1cn(C2CC2)c2cc(N3CCN(C(=O)N4CCOCC4)CC3)c(F)cc2c1=O | 103%
Clc1ccc(-c2nc(C(Cl)Cl)nc3cc(-c4ccccc4)nn23)cc1 | 24.8%
c1cc(OCCN2CCCCCC2)ccc1CNc1ccc2nc(CCC3CCCCC3)[nH]c2c1 | 5.67% (active)
CN(C)CCCC1(c2ccc(F)cc2)OCc2cc(-c3csc4ccccc34)ccc21 (stereo not given) | -62.5% (active)
C(=C(\C1=NCCN1)n1ccc2ccccc21)/c1ccccc1 | 84.5%
COc1ccc(C/C(C)=C(\c2ccc(Cl)cc2)c2ccc(OCCCN(C)C)cc2)cc1 | 16.2%
Cc1ccc(S(=O)(=O)c2nc(-c3ccccc3)oc2SCC(N)=O)cc1 | 96%
CCCCn1c(NC(C)=O)c(S(=O)(=O)c2ccccc2)c2nc3ccccc3nc21 | 98.4%
Cc1ccc(Cc2cnc(NC(=O)/C=C/c3ccc(C)o3)s2)cc1 | 12.3%
CCN(CC)CCOc1ccc(C(=O)/C=C\c2ccc(Cl)cc2Cl)cc1 | -48.1% (active)
O=C(/C=C/C12c3ccccc3C(c3ccccc31)C1C(=O)NC(=O)C12)c1ccco1 (stereo not given) | 12.8%
CCOC(=O)C1=C(CC(O)c2ccc(OC)cc2OC)NC(=O)NC1c1ccccc1 (stereo not given) | 120%
COc1ccc2c(c1)CC[C@@H]1[C@@H]2CC[C@]2(C)c3c(cc(C#N)c4c3sc3ccccc34)C[C@@H]12 | 106%
COc1ccc(-c2cn(Cc3cc4ccccc4s3)nn2)cc1OCCN1CCCCC1 | 60.6%
Cc1ncc(C(=O)Nc2ccc(CN3CCN(C)CC3)c(C(F)(F)F)c2)cc1C#Cc1cnc(N)c2ccc(C#N)cc12 | 11.5%
Cc1sc2nc(NCCN)[nH]c(=O)c2c1C | 89.6%
C#CCOc1cccc(Nc2ncnc3cc(NC(=O)CCl)ccc23)c1 | -15.9% (active)
COc1cc(-c2ccc(-c3ccc(C(=N)N)cc3)s2)cc(OC)c1OC | 13.6%
